Screens from PubChem.
The list is not random: actives were taken first. Their share in the collection is about 6.1%.
S2 tox – cell viability loss in ATXN counter-screen. S2 cells (HEK-293 line with an ATXN2-luciferase reporter) viability, CellTiter-Fluor protease fluorescence, 24 h. Potency, µM (titrated, usually from 56.7 µM), most hits filed as cytotoxic. hit rate 0.49% among 400,000. AID 651635; further: nearly all actives have a fitted effect of over 40% in size
HepG2 tox – counter-screen for TGF-b inhibitors: cytotoxicity in HepG2 cells; HepG2 CAGA-GFP viability, ATP luminescence, 18 h; Potency, µM (series often up to 46.1 µM), inactives show top-dose activity change, negative = cytotoxicity, most hits filed as cytotoxic; hit rate 0.76% among 410,000
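CellTiter-Glo luminescence gave cytotoxicity after 18 hours at 37 degrees C. The cells were HepG2 CAGA-GFP in 1% FBS DMEM, stimulated with 500 pg/mL TGF-beta after compound addition. %Activity was normalised to no-cell wells (complete cell-killing) and DMSO (no toxicity), and curves were fitted and classified.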
Gal4-VP16 FLuc – counter-screen for ROR gamma inhibitors: Gal4-VP16 reporter; Drosophila S2 Gal4-VP16 UAS-luciferase, luminescence, 20 h; Potency, µM (titrated, usually from 53.6 µM), without a hit: at the highest dose activity, negative = inhibition, usual class: inhibitors; hit rate 3.5% among 310,000; AID 2546;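 further: Gal4-VP16 expression switched on by copper sulfate through the metallothionein promoter; on the % scale 0 is the no-effect control and ±100 the full control effect; nearly all actives have a fitted effect of over 50% in size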
TGFb SMAD3 inh – blocks TGF-b signaling. HepG2 CAGA-GFP TGF-b/SMAD3 reporter, GFP fluorescence, 18 h; TGF-beta stimulated, 500 pg/mL final. hit rate 1.2% among 410,000. Potency, µM (highest dose often 46.1 µM), without a hit: at the top dose activity, negative = inhibition, usual class: inhibitors; further: on the % scale 0 is the no-effect control and ±100 the full control effect; nearly all actives have a fitted effect of over 65% in size
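Read-out: total well GFP (ex488/em500-530) summed from mean per-cell fluorescence. Cells: HEPG2 CAGA-GFP, 1% FBS DMEM, 18 h at 37 degrees C with 500 pg/mL final TGF-beta. Unstimulated wells served as the full-inhibition control; stimulated DMSO wells = 0%.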
ATXN2 expr inh – reduces ATXN2 reporter expression in HEK-293 cells | HEK-293 ATXN2-luciferase reporter, luminescence, 24 h | Potency, µM (doses to about 57 µM), without a hit: at the top dose activity change, negative = inhibition, hits mostly inhibitors | hit rate 0.72% among 360,000 | AID 1745845; further: on the % scale 0 is the no-effect control and ±100 the full control effect; nearly all actives have a fitted effect of over 55% in size
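ATXN2-luciferase reporter cells (luciferase flanked by upstream and downstream ATXN2 gene portions) were treated 24 h at 37 °C with compounds at up to 57 uM. SteadyGlo luminescence gave expression; GF-AFC fluorescence gave viability.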
RORg inh – inhibitors of mouse ROR gamma transcriptional activity; hit rate 5.4% among 310,000; Drosophila S2 Gal4-RORgamma UAS-luciferase reporter, 20 h; P51450; Potency, µM (top dose mostly 53.6 µM), inactives show top-dose activity change, negative = inhibition, usual class: inhibitors; AID 2551; further: on the % scale 0 is the no-effect control and ±100 the full control effect; nearly all actives have a fitted effect of over 60% in size
Target sequence (P51450 whole entry, looked up, the tested form may be a part): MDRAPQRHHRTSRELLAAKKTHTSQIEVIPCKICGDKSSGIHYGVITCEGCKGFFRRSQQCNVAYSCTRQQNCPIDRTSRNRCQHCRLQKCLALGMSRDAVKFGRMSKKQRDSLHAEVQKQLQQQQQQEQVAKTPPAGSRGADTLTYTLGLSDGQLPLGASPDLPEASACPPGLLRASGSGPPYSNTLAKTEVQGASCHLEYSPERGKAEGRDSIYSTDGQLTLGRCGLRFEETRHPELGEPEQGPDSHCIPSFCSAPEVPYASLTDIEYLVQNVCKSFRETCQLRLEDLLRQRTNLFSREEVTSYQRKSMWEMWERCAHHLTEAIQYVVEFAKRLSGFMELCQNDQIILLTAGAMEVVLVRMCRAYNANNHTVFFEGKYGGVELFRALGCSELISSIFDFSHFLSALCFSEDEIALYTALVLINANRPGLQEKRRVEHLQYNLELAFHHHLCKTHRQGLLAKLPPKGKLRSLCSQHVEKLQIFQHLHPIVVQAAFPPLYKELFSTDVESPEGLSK
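A Gal4/UAS one-hybrid system in insect cells: metallothionein-promoter Gal4–ROR gamma fusion plus Photinus luciferase reporter. Copper sulfate 700 uM final, 20 hr ambient incubation, luminescent detection after 10 min with reagent.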
Active calls of the source: *; i = inactive; ? = inconclusive; / = not tested or not shown. The call rests on the fitted dose curve; in most records, active means well fitted curve in the direction sought with a large enough effect; inconclusive means small, poorly fitted or top-dose-only effect, or another doubt; inactive means no such curve, though single readings can be large; an effect the other way counts as inactive or inconclusive. Potency means the concentration at half of the fitted maximal effect.

SMILES | S2 tox | HepG2 tox | Gal4-VP16 FLuc | TGFb SMAD3 inh | ATXN2 expr inh | RORg inh
O=c1[nH]c2ccccc2c(=O)n1CCCl | i | / | / | / | 0.9% | /
O=C(NC1CCCCC1)C(c1ccc2ncccc2c1)N(Cc1ccccc1)C(=O)c1cccs1 (stereo not given) | ? | -4.3% | -3.7% | -24.7% | -14.9% | -5.7%
CN1CCN(c2ccc(-c3cc(NC=O)c4ncc(-c5ccc(F)c(Cl)c5)n4c3)cc2)CC1 | / | -86.4% | / | 20µM* | ? | /
Cc1ccc(C)c(S(=O)(=O)N2CCN(C(=O)c3ccc(OCc4c(C)noc4C)cc3)CC2)c1 | i | 14.1µM* | / | -20.1% | 0.0% | /
CCOC(=O)c1ccc(NC(=O)c2nc[nH]c2C(=O)N2CCN(c3ccccc3)CC2)cc1 | i | 1.1% | ? | 9.2% | 3.6% | ?
O=C(N/N=C/c1ccc(N2CCOCC2)o1)c1cccc(F)c1 | ? | -9.0% | 12.6µM* | -13.4% | 4.8% | 11.2µM*
CN(C(=S)Nc1ccc(F)cc1)C1(c2ccccc2Cl)CCCCC1=O (stereo not given) | i | -10.7% | -4.0% | 13.6% | 3.2% | 8.91µM*
CC(=O)/C(N=Nc1ccc(C(=O)O)cc1[N+](=O)[O-])=C(\C)O | i | -5.4% | -2.3% | -6.3% | / | 0.0%
CS(=O)(=O)c1ccc(C(=O)OCC(=O)NC23CC4CC(CC(C4)C2)C3)cc1[N+](=O)[O-] | ? | -99.4% | ? | ? | ? | 11.2µM*
CCc1ccccc1N1C(=O)N(Cc2ccccc2C)c2ccccc2S1(=O)=O | i | -46.5% | / | 0.0% | -20.9% | /
Cc1ccc(S(=O)(=O)N(C)C)cc1NC(=S)Nc1ccc2[nH]c(=O)[nH]c2c1 | i | -2.9% | -1.8% | -5.7% | / | 10.2%
CCn1c(=O)n(CC)c2cc(N3CCCC3)c(NC(=O)c3ccccc3OC)cc21 | ? | -22.3% | -10.5% | -2.4% | -28.3% | 23.8%
Cc1ccc(S(=O)(=O)N2CCN(C(=O)c3ccc(OCc4c(C)noc4C)cc3)CC2)cc1 | i | -21.2% | 3.2% | 5.2% | -8.2% | -22.1%
O=C(CNC(=O)c1nc[nH]c1C(=O)N1CCc2ccccc2C1)OCc1ccccc1 | i | -12.6% | ? | 6.8% | -11.2% | 14.1µM*
Brc1ccc(C2C=Cc3ccccc32)cc1 (stereo not given) | / | 3.1% | / | -0.5% | / | /
Cc1ccc(S(=O)(=O)N2CCCN(C(C)c3nc4ccccc4c(=O)[nH]3)CC2)cc1 (stereo not given) | i | -40.9% | / | 14.1µM* | / | /
COc1ccccc1-c1cn[nH]c1-c1ccc(OCc2ccc([N+](=O)[O-])cc2)cc1O | i | -48.0% | -21.1% | ? | 3.5% | ?
Cc1ccc(C)c(CSc2nc(-c3ccccc3F)nc3c2Cc2c(CO)cnc(C)c2O3)c1 | i | -1.6% | / | -4.2% | 8.9% | /
COc1cc(C#Cc2c(-c3cncn3C)n(C)c3ccc(-c4cc(OC)c(OC)c(OC)c4)cc23)cc(OC)c1 | i | -13.9% | / | ? | ? | /
COc1ccc(OC)c(CN2CCC3(CCC(CNC(=O)c4ccco4)O3)CC2)c1 (stereo not given) | i | / | / | / | / | /
COc1cc(C2CC(=O)Oc3cc(C)c(Br)c(C)c32)cc(OC)c1OC (stereo not given) | i | -37.4% | 5.62µM* | ? | -3.1% | ?
C=CCNC1=C(Cl)C(=O)c2ccccc2C1=O | i | 12.6µM* | ? | ? | -35.7% | 12.6µM*
Cc1ccc(-n2c(N)c(C(=O)Nc3c(C)n(C)n(-c4ccccc4)c3=O)c3nc4ccccc4nc32)cc1 | / | 2.9% | -30.0% | 15.1% | 29.9µM* | -19.6%
Cc1nnc(SCC(=O)Nc2ncc(Cl)cc2Cl)n1Cc1ccccc1 | i | 12.7% | ? | -10.9% | 3.1% | 3.98µM*
Cc1nnc(NC(=O)c2ccc(S(=O)(=O)N3CCc4ccccc4C3)cc2)o1 | i | -42.1% | 5.01µM* | -18.2% | -21.1% | 1.26µM*
SMILES | S2 tox | HepG2 tox | Gal4-VP16 FLuc | TGFb SMAD3 inh | ATXN2 expr inh | RORg inh
COc1cccc(C(=O)NCC(c2ccc(N(C)C)cc2)N2CCc3ccccc32)c1 (stereo not given) | / | -40.0% | / | -30.9% | / | /
Oc1ccc(Cl)cc1-c1cc(-c2ccccc2Cl)[nH]n1 | i | -20.6% | 10µM* | -12.6% | 22.3% | 4.47µM*
Cc1ccc(-c2cc(C(=O)N/N=C/c3ccc([N+](=O)[O-])o3)c3ccccc3n2)o1 | i | 11.2µM* | ? | 14.1µM* | -26.2% | 12.6µM*
COc1ccc(-c2cc(C(F)(F)F)nc(SCC(=O)NCC(C)C)n2)cc1OC | / | 10.6% | / | 23.3% | / | /
Oc1ccc2ccccc2c1/C=C/c1ccc2c(Br)cc(Br)c(O)c2n1 | ? | -83.3% | / | ? | ? | /
Cn1cnnc1Sc1cc(N2CCN(S(=O)(=O)c3ccccc3)CC2)ccc1[N+](=O)[O-] | i | 0.5% | ? | -14.1% | 2.7% | 43.1%
CN(C)S(=O)(=O)c1cccc(NC(=S)NN=C(Cc2ccccc2)Cc2ccccc2)c1 | i | -22.5% | ? | -13.2% | 7.1% | 12.6µM*
Cc1ccc(Cl)cc1N1CCN(C(=O)c2cc(S(=O)(=O)N3CCCCC3)cn2C)CC1 | i | -9.1% | / | ? | 0.0% | /
CCCC1=Nc2cc(C(=O)N3CCCC3)ccc2Sc2ccc(C)cc21 | i | -6.6% | -12.0% | -8.1% | -8.6% | -13.1%
CCN(CC(=O)Nc1ccc(NC(C)=O)cc1)C(=O)c1ccc(N2CCC(C)CC2)c([N+](=O)[O-])c1 | i | -16.6% | / | 1.1% | -3.0% | /
CCn1nc(C)cc1C(=O)NCC1CCC2(CCN(Cc3ccccc3F)CC2)O1 (stereo not given) | i | / | / | / | / | /
CC(C)(CNC(=O)c1cnn(-c2nccc(-c3cc4ccccc4o3)n2)c1C1CC1)N1CCOCC1 | i | / | / | / | / | /
CCc1nnc(NC(=O)CN2CCN(c3nc(-c4ccccc4)cs3)CC2)s1 | i | -5.6% | ? | -7.5% | -23.7% | 11.2µM*
CCc1ccc(Oc2coc3cc(OCC(=O)Nc4cc(C)ccc4C)ccc3c2=O)cc1 | ? | -18.3% | 7.94µM* | -0.5% | -24.9% | 25.1µM*
CCc1cc(SC#N)cc(C)c1NC(=O)CCl | ? | -88.0% | 0.4% | 7.08µM* | ? | -44.0%
CN1c2ccccc2-c2nc3ccccc3n2C1c1ccccn1 (stereo not given) | i | -16.4% | ? | -16.2% | 3.0% | 3.98µM*
C=C(C)C(=O)/C=C/c1ccc(Br)cc1 | / | / | -16.2% | / | / | 37.9%
